Results published in PubChem BioAssay (NCATS).
Results filed as inconclusive are left out. A call without a number means that no potency is given here. Active and inactive are the calls of the source. Calls follow the shape of the dose curve; as a rule, active = well fitted inhibition curve with a large enough effect; inconclusive = small, poorly fitted or top-dose-only effect; inactive = flat fitted curve, though single readings scatter.

The molecules below were run on Zika virus NS2B-NS3 protease (assay: Primary screen GU AMC qHTS for Zika virus inhibitors (AID 1347154; also: nearly all actives have a fitted effect of over 70% in size)). Details: Zika NS2B-NS3 unlinked protease, AMC fluorogenic substrate; series mostly up to 54.1 µM.
In short: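 Unlinked Zika NS2B hydrophilic domain–NS3 protease complex at 25 nM in 10 mM Tris-HCl pH 8.0, 0.01% Tween 20, with an AMC peptide substrate. Fluorescence change (340/450 nm) over 15 min at room temperature, normalized to controls, fitted to 4-parameter Hill.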

| SMILES | Potency |
| --- | --- |
| CCCc1ncc(C[n+]2ccccc2C)c(N)n1 | inactive |
| C#C[C@]1(O)CC[C@H]2[C@@H]3CCc4cc(OC)ccc4[C@H]3CC[C@@]21C | inactive |
| OC[C@H]1O[C@@H]2O[C@H]3[C@H](O)[C@@H](O)[C@@H](O[C@H]4[C@H](O)[C@@H](O)[C@@H](O[C@H]5[C@H](O)[C@@H](O)[C@@H](O[C@H]6[C@H](O)[C@@H](O)[C@@H](O[C@H]7[C@H](O)[C@@H](O)[C@@H](O[C@H]8[C@H](O)[C@@H](O)[C@@H](O[C@H]1[C@H](O)[C@H]2O)O[C@@H]8CO)O[C@@H]7CO)O[C@@H]6CO)O[C@@H]5CO)O[C@@H]4CO)O[C@@H]3CO | inactive |
| CN(C)CCN1C(=O)c2ccccc2N(C)c2ccccc21 | inactive |
| CCCCC(CC)COC(=O)/C=C/c1ccc(OC)cc1 (centres undefined) | inactive |
| Nc1ccc(S(=O)(=O)NCc2ccccc2)cc1 | inactive |
| CCC(C(=O)OCCOCCN(CC)CC)c1ccccc1 (centres undefined) | inactive |
| Cc1cc2c(OCC(CNC(C)(C)C)OC(=O)c3ccccc3)cccc2[nH]1 (centres undefined) | inactive |
| COc1ccc(S(=O)(=O)N2c3ccc(Cl)cc3[C@@](O)(c3ccccc3Cl)[C@H]2C(=O)N2CCC[C@@H]2C(N)=O)cc1OC | inactive |
| CC(C(=O)O)c1cccc(Oc2ccccc2)c1 (centres undefined) | inactive |
| CC(C)(C)CC(C)(C)c1ccc(O)c(-n2nc3ccccc3n2)c1 | inactive |
| COc1ccc(-c2cc(C(F)F)nn2-c2ccc(S(N)(=O)=O)cc2)cc1F | inactive |
| C/C=C/C=N/NC(=O)c1ccncc1 | inactive |
| CC(C)(C)NC[C@H](O)COc1cccc2c1CCCC2=O | inactive |
